Screens as filed in PubChem.
Dicer inh – inhibitors of human Dicer processing of pre-microRNA | z-score at 25 µM | Q9UPY3 | cat-ELCCA pre-miR-21 Dicer processing, chemiluminescence; stronger effect = higher value | actives 6% (n = 47,000); in the data active = z-score above about 3, passing the limit was not always enough;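 also: plate controls were vehicle for no effect and no enzyme for full effect; higher signal means more uncleaved substrate so more Dicer inhibition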
* = called active by the depositor. This excerpt belongs to a sample that is enriched for hits.

How did CCOC(=O)c1sc(N/N=C2\CCCc3ccccc32)nc1C do in these assays?
Dicer inh: -1.77

What do the screens show for `Cc1ccc(C)c(S(=O)(=O)Nc2cc(Cl)c3oc(=O)sc3c2)c1`?
Dicer inh: 11.8*

How did Clc1ccc2nc3c(nc2c1)Nc1ccccc1S3 do in these assays?
Dicer inh: 0.76

How did CCCOC(=O)C1=C(C)Nc2nnnn2C1c1ccccc1OCC (stereo unspecified) do in these assays?
Dicer inh: 3.43*

How did CC(=O)/C(N=Nc1ccc2c(c1)OCO2)=C(\C)O do in these assays?
Dicer inh: 1.32

How did O=C(CSc1nc2ccccc2s1)N1CCc2c([nH]c3ccccc23)C1C(F)(F)F (stereo unspecified) do in these assays?
Dicer inh: -1.79

Results for CCCC12CN3CC(CCC)(CN(C1)C3c1ccc(O)cc1)C2=O (stereo unspecified) ?
Dicer inh: 2.91

Results for C=CCOc1ccc(/C(O)=C2/C(=O)C(=O)N(CC3CCCO3)C23C(=O)N(CC)c2ccccc23)cc1 (stereo unspecified) ?
Dicer inh: -0.3

How did CC(Sc1nnc2sc3ccccc3n12)C(=O)O (stereo unspecified) do in these assays?
Dicer inh: 0.44

Results for CCS(=O)(=O)n1nc(-c2ccco2)nc1SCc1ccccc1 ?
Dicer inh: 2.92

What do the screens show for `Cc1cc(C)c(S(=O)(=O)N2CCN(Cc3ccc4c(c3)OCO4)CC2)c(C)c1`?
Dicer inh: -1.27

Results for COc1ccc2cccc3c2c1C=CC3=O ?
Dicer inh: 4.22*

What do the screens show for `COc1ccc(-c2nc(SCc3ccccc3)n(S(C)(=O)=O)n2)cc1`?
Dicer inh: 5.19*

Results for Cc1cc(C)c(S(=O)(=O)Nc2ccc(O)cc2)c(C)c1 ?
Dicer inh: 1.44

What do the screens show for `COc1ccc(O)c(C2=NN3C(C2)c2cc(Br)ccc2OC3c2cccnc2)c1` (stereo unspecified)?
Dicer inh: 3.11

What do the screens show for `Cc1nn2c3ccccc3n(CCN3CCCCC3)c2nc1=O`?
Dicer inh: 3.15*

What do the screens show for `CC(=O)Nc1cc2cc(NS(=O)(=O)c3ccc(Cl)cc3)ccc2oc1=O`?
Dicer inh: -0.32

What do the screens show for `CCOC(=O)c1cnc(=O)[nH]c1C(F)(F)F`?
Dicer inh: -2.76

How did Cc1ccc(CSc2nnc(/N=C/NO)s2)cc1 do in these assays?
Dicer inh: -2.28

How did O=C(O)c1ccc2nsnc2c1 do in these assays?
Dicer inh: 1.01

What do the screens show for `COc1ccc2cc(C(=O)/C=C/N(C)C)ccc2c1`?
Dicer inh: -0.67

How did COC(=O)c1sc(NC(=O)CSc2nnc3cc(C)c4ccccc4n23)c(C(=O)OC)c1C do in these assays?
Dicer inh: -0.63

How did O=C(COc1ccc(Cl)cc1)Nc1nccs1 do in these assays?
Dicer inh: -0.38

Results for O=C(Cn1c(=O)sc2ccccc21)Nc1nc(-c2ccc(Br)cc2)cs1 ?
Dicer inh: -0.5

What do the screens show for `CCN(CC)c1ccc(NS(=O)(=O)c2ccccc2)cc1`?
Dicer inh: 4.78*

Results for Cc1cccc2c1N[C@H](c1ccc(C(=O)O)cc1)C1CC=CC21 (stereo partly specified) ?
Dicer inh: 0.98

What do the screens show for `O=S(=O)(c1cccs1)N1CCC(C(c2ccccc2)c2ccccc2)CC1`?
Dicer inh: -1.67

How did CCOC(=O)C1=C(C)NC2=C(C(=O)CC(c3cccs3)C2)C1c1coc2ccc(C)cc2c1=O (stereo unspecified) do in these assays?
Dicer inh: 0.69

How did CC(=O)OC[C@H]1O[C@@H](Oc2ccc3ccccc3c2)[C@H](OC(C)=O)[C@@H](OC(C)=O)[C@@H]1OC(C)=O do in these assays?
Dicer inh: -0.87

What do the screens show for `C=CCNC(=S)NNC(=O)c1ccc(O)cc1`?
Dicer inh: 0.82

What do the screens show for `C#CCN1C(=O)C(=O)c2cc(Br)ccc21`?
Dicer inh: 4.34*

What do the screens show for `Nc1nc2nc(-c3cccc(Br)c3)cc(C(F)(F)F)n2n1`?
Dicer inh: 4.87*

Results for COC(=O)C1=C(C)NC2=C(C(=O)CC(C)(C)C2)C1c1ccc(OC)c(Br)c1 (stereo unspecified) ?
Dicer inh: 1.23

Results for O=C(Nc1ncccn1)c1ccc(Cl)cc1 ?
Dicer inh: -0.85

Results for OCCCNNC(=S)Nc1ccc(Cl)cc1Cl ?
Dicer inh: 1.03

How did O=C1CC(c2ccccc2Cl)Cc2nc(N3CCc4ccccc43)ncc21 (stereo unspecified) do in these assays?
Dicer inh: -0.28

What do the screens show for `CCCCN1C(=O)C2(/C(=C(/O)c3ccc(Cl)cc3)C(=O)C(=O)N2CCCOC)c2ccccc21` (stereo unspecified)?
Dicer inh: 0.62

What do the screens show for `C/C(=N\NC(=O)CC#N)c1ccccc1`?
Dicer inh: 2.01
